Experimental findings from PubChem BioAssay are described below.

Values without a mark were called inactive. For some of these results: Entries with a potency or affinity are not part of this list. Calls of active or inactive are those of the source. Unless noted, no rule for the calls is given here.

A short description of experiment [1]: antimalarial activity against Dd2 strain (AID 2302;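 active = growth inhibition above 50% at the single 2 µM test dose, taken to imply half-maximal potency below 2 µM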;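 also: 0% = DMSO untreated growth and 100% = chloroquine plus artemisinin killed control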). Conditions: P. falciparum Dd2 in RBCs, LDH growth readout, 72 h; at 2 µM; hits give high values.
Experiment [2] can be described thus: human hepatoma cell viability loss – ATP luminescence, cytotoxicity control for P. falciparum antimalarial project, primary screen (AID 2303;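 active = inhibition above 50%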;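 also: 0% = DMSO wells and 100% = digitonin-killed cells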). The note with it: HepG2 viability, 24-48 h, at 10 µM, hits give high values.
In experiment [3] the target is L-lactate dehydrogenase (Plasmodium falciparum (isolate CDC / Honduras)) (UniProt Q27743). In words: PfLDH activity inhibition – cell lysate, 3D7 strain, counter-screen for P. falciparum growth inhibition project (AID 2304).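 Also: 0% = vehicle and 100% = reference inhibitor.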 Conditions: P. falciparum 3D7 crude extract, LDH APAD/NBT absorbance; at 2 µM; hits give high values. Background: Counterscreens check selectivity or assay interference.
L-lactate dehydrogenase (Plasmodium falciparum (isolate CDC / Honduras)), sequence (Q27743 whole entry, looked up): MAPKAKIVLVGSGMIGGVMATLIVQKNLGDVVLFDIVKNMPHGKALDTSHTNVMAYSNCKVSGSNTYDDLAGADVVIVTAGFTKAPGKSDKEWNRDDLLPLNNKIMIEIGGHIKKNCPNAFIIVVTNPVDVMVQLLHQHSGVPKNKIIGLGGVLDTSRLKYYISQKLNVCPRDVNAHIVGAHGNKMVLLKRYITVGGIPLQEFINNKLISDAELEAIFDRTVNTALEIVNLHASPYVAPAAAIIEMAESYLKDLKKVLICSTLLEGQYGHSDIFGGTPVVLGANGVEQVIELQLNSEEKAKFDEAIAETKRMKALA

Experiment [4] in a line: inhibition of 3D7 malaria parasite growth – strain 3D7 (AID 2306).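 Also: 0% = DMSO wells and 100% = chloroquine plus artemisinin control wells.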 The note with it: P. falciparum 3D7 erythrocytic growth, LDH absorbance, 72 h; at 2 µM; hits give high values.
Experiment [5] has as its target Calcium-dependent protein kinase 1 (Plasmodium falciparum (isolate 3D7)) (UniProt P62344). In words: PfCDPK1 kinase inhibitors, biochemical, TCAMS library (AID 1159585; cut-off not given, nearly all actives have IC50 up to about 0.98 µM;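 also: inhibitors leave more ATP so luminescence rises with inhibition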). Conditions: recombinant PfCDPK1, Kinase-Glo ATP depletion luminescence. (In Kinase-Glo more light means more ATP remaining.)
Experiment [6] deals with Plasmodium falciparum protein kinase 6 (PK6, PF3D7_1337100) (UniProt Q8IDW1). In words: PfPK6 kinase inhibitors, biochemical, TCAMS library (AID 1159586). Conditions: recombinant PfPK6, Kinase-Glo ATP depletion luminescence.
Plasmodium falciparum protein kinase 6 (PK6, PF3D7_1337100), sequence (Q8IDW1 1-305): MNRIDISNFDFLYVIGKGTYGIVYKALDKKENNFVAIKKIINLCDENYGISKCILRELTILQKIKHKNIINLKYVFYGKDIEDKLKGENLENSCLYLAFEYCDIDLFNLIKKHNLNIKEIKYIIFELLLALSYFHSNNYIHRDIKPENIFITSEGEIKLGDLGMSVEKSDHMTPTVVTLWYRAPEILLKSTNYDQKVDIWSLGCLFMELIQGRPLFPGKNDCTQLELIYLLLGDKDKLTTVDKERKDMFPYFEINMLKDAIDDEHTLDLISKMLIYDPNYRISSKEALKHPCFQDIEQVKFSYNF
For experiment [7], the target named is Protein kinase 7 (PK7), Plasmodium falciparum 3D7 (PF3D7_0213400) (UniProt Q7YTF7). In words: inhibition of Plasmodium PK7 catalytic activity – biochemical, TCAMS antimalarial set, Kinase-Glo luminescence (AID 1159587). The note with it: recombinant PfPK7, Kinase-Glo ATP depletion luminescence.
Protein kinase 7 (PK7), Plasmodium falciparum 3D7 (PF3D7_0213400), sequence (Q7YTF7 1-343): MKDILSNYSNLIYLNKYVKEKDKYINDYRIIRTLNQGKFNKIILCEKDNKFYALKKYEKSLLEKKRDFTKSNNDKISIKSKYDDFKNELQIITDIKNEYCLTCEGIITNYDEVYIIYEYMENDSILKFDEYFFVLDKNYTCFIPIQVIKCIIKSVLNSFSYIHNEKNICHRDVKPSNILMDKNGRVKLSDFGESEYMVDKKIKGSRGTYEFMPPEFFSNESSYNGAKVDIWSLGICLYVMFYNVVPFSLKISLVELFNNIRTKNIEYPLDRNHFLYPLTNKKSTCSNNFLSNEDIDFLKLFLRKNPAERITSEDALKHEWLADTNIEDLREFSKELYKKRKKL
Experiment [8] concerns the target Calcium-dependent protein kinase 4 (Plasmodium falciparum (isolate 3D7)) (UniProt Q8IBS5). Nature of the experiment: PfCDPK4 kinase inhibitors, biochemical, TCAMS library (AID 1159588; cut-off not given, nearly all actives have IC50 up to about 0.91 µM). The note with it: recombinant PfCDPK4, Kinase-Glo ATP depletion luminescence.

Calcium-dependent protein kinase 4 (Plasmodium falciparum (isolate 3D7)), sequence (Q8IBS5 whole entry, looked up): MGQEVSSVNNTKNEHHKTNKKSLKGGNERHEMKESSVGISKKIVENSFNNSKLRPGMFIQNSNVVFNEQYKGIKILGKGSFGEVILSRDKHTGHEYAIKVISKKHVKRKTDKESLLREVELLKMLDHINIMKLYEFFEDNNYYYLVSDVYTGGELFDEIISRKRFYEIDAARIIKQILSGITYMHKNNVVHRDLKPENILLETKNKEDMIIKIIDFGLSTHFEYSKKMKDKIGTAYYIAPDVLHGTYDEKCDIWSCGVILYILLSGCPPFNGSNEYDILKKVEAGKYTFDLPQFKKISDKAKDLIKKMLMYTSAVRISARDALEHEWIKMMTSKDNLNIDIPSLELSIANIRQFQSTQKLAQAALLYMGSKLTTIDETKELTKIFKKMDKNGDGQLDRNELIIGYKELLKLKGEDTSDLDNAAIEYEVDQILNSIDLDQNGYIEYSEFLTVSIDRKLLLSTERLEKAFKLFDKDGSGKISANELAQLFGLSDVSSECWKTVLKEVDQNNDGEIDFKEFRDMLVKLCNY
Calcium-dependent protein kinase 1 (Plasmodium falciparum (isolate 3D7)), sequence (P62344 whole entry, looked up): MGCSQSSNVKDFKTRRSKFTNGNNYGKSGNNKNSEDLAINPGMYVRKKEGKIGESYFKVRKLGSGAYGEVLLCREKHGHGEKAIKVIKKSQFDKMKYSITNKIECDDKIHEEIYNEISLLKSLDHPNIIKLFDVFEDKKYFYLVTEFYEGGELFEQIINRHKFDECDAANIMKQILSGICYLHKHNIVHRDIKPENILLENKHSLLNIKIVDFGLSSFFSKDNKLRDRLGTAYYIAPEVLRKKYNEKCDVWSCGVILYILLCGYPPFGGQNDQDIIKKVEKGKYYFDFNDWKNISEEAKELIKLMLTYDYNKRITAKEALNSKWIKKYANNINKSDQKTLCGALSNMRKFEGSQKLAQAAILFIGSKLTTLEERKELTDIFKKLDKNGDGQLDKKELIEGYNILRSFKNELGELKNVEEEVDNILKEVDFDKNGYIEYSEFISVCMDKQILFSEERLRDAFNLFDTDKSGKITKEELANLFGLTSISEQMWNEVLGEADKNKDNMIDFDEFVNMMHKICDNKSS

As for `Fc1ccc2nc(-c3cccc(-c4ccc(CN5CCC(CCN6CCCCC6)CC5)cc4)c3)[nH]c2c1`, the growth inhibition in experiment [1] was 100% (active); in experiment [4], 101% (active). Moreover, the inhibition was 91% (active) in experiment [2] and -2% in experiment [3]. The outcome in experiment [5], in experiment [6], in experiment [7] and in experiment [8] was inactive.

For `COc1ccc(C=NNc2c3ccccc3nc3ccccc23)c2ccccc12`, the growth inhibition in experiment [1] was 23%; in experiment [4], 82% (active). Further, the values for the inhibition in experiment [2] and in experiment [3] were 9% and 2%, respectively. For the same compound, the result in experiment [5], in experiment [6], in experiment [7] and in experiment [8] was inactive.

Take `Nc1cc(C=Cc2ccc([N+](=O)[O-])o2)nc2ccccc12`: the growth inhibition was 81% (active) in experiment [1] and 93% (active) in experiment [4]. In addition, the inhibition in experiment [2] was 100% (active); in experiment [3], 4%. Further, the result in experiment [5], in experiment [6], in experiment [7] and in experiment [8] was inactive.

Consider `O=C(c1cccs1)N1N=C(c2cccs2)CC1c1cccc([N+](=O)[O-])c1` (stereo not given), for which the growth inhibition is 27% in experiment [1] and 95% (active) in experiment [4]. The values for the inhibition in experiment [2] and in experiment [3] were 5% and -10%, respectively. The outcome in experiment [5], in experiment [6], in experiment [7] and in experiment [8] was inactive.

For `Fc1cccc2sc(Nc3nc(-c4ccccn4)cs3)nc12`, the growth inhibition was 97% (active) in experiment [1] and 95% (active) in experiment [4]. Further, the inhibition is 30% in experiment [2] and 6% in experiment [3]. The outcome in experiment [5], in experiment [6], in experiment [7] and in experiment [8] was inactive.

In the case of `CN1CCCN(Cc2ccc(-c3cccc(NC(=O)c4ccc(Cl)cc4)c3)cc2)CC1`, the results for the growth inhibition in experiment [1] and in experiment [4] were 50% (active) and 98% (active), respectively. The results for the inhibition in experiment [2] and in experiment [3] were 34% and -4%, respectively. Besides, the outcome in experiment [5], in experiment [6], in experiment [7] and in experiment [8] was inactive.

Regarding `O=C(NC1CCC(CCN2Cc3cccc(C(F)(F)F)c3C2)CC1)c1cccc(-c2cccnc2)c1` (stereo not given), the results for the growth inhibition in experiment [1] and in experiment [4] were 67% (active) and 100% (active), respectively. Besides, the values for the inhibition in experiment [2] and in experiment [3] were 26% and 2%, respectively. In addition, the result in experiment [5], in experiment [6], in experiment [7] and in experiment [8] was inactive.

`CC(C)CCN1CCC(Oc2ccc(NC(=O)c3ccccc3)cc2Cl)CC1`: the growth inhibition in experiment [1] is 88% (active); in experiment [4] it was 87% (active). Further, the inhibition in experiment [2] was 17%; in experiment [3], 5%. The result in experiment [5], in experiment [6], in experiment [7] and in experiment [8] was inactive.

On to `CC(=O)Nc1cccc(-c2cn(-c3ccc(OCc4cccc(F)c4)c(Cl)c3)c3ncncc23)c1`, for which the growth inhibition is 66% (active) in experiment [1] and 100% (active) in experiment [4]. Besides, the inhibition was 7% in experiment [2] and -4% in experiment [3]. Also, the result in experiment [5], in experiment [6], in experiment [7] and in experiment [8] was inactive.

In the case of `NC1CCN(Cc2ccc(-c3ccc(-c4nc5ccccc5[nH]4)cc3)cc2)C1` (stereo not given), the growth inhibition in experiment [1] is 100% (active); in experiment [4], 101% (active). Moreover, the inhibition in experiment [2] was 34%; in experiment [3], -5%. Besides, the result in experiment [5], in experiment [6], in experiment [7] and in experiment [8] was inactive.

With `COc1ccc(CCN2CCC(CN(C)Cc3cnn(-c4ccccc4)c3)CC2)cc1`, the results for the growth inhibition in experiment [1] and in experiment [4] were 5% and 90% (active), respectively. Moreover, the inhibition in experiment [2] is 25%; in experiment [3] it was -1%. Besides, the outcome in experiment [5], in experiment [6], in experiment [7] and in experiment [8] was inactive.

As for `Cc1cccc2[nH]c(-c3ccc(-c4cccc(C(=O)N5CCCCC5C(C)O)c4)s3)nc12` (stereo not given), the growth inhibition is 53% (active) in experiment [1] and 101% (active) in experiment [4]. Further, the inhibition in experiment [2] is 27%; in experiment [3] it was -1%. The result in experiment [5], in experiment [6], in experiment [7] and in experiment [8] was inactive.

For `CN1CCC(C(=O)Nc2ccc(-c3ccc(-c4nc5ccccc5[nH]4)cc3)cc2)CC1`, the results for the growth inhibition in experiment [1] and in experiment [4] were 94% (active) and 101% (active), respectively. Further, the values for the inhibition in experiment [2] and in experiment [3] were 28% and 5%, respectively. Moreover, the outcome in experiment [5], in experiment [6], in experiment [7] and in experiment [8] was inactive.

Turning to `O=C(Nc1ccc(N2CCN(c3ncccc3C(F)(F)F)CC2)nc1)c1cccs1`, the growth inhibition in experiment [1] is 40%; in experiment [4], 83% (active). In addition, the inhibition in experiment [2] was 7%; in experiment [3] it was -7%. Further, the result in experiment [5], in experiment [6], in experiment [7] and in experiment [8] was inactive.

On to `O=C(CC1NC(=O)c2ccccc21)Nc1ccc(-c2ccc(-c3nc4ccc(C(F)(F)F)cc4[nH]3)cc2)cc1` (stereo not given), for which the growth inhibition in experiment [1] is 70% (active); in experiment [4] it was 87% (active). Besides, the inhibition was 39% in experiment [2] and -2% in experiment [3]. Further, the outcome in experiment [5], in experiment [6], in experiment [7] and in experiment [8] was inactive.

On to `CCN(CCCN1CCCCC1)c1cc(C)nc(Nc2ccc(C)c(F)c2)n1`, for which the growth inhibition in experiment [1] was 92% (active); in experiment [4], 102% (active). The results for the inhibition in experiment [2] and in experiment [3] were 20% and -5%, respectively. For the same compound, the result in experiment [5], in experiment [6], in experiment [7] and in experiment [8] was inactive.

As to `CC(C)(C)c1ccc(-c2csc(NC(=O)CC(c3ccccc3)c3ccccc3)n2)cc1`, the growth inhibition in experiment [1] was 64% (active); in experiment [4] it was 86% (active). For the same compound, the inhibition is 3% in experiment [2] and -6% in experiment [3]. Besides, the result in experiment [5], in experiment [6], in experiment [7] and in experiment [8] was inactive.

Take `COc1cccc2c(C)cc(NCc3ccc(Cl)cc3)nc12`: the growth inhibition in experiment [1] is 5%; in experiment [4], 97% (active). The inhibition in experiment [2] was 7%; in experiment [3], 5%. The result in experiment [5], in experiment [6], in experiment [7] and in experiment [8] was inactive.

`CC(C)c1sc(N2CCCCC2)nc1C(=O)Nc1ccc(F)cc1C(F)(F)F`: the results for the growth inhibition in experiment [1] and in experiment [4] were 98% (active) and 100% (active), respectively. Also, the inhibition is -1% in experiment [2] and 0% in experiment [3]. The result in experiment [5], in experiment [6], in experiment [7] and in experiment [8] was inactive.

Turning to `COc1ccccc1C1CCN(CCCCNC(=O)c2ccc(/C=C/c3cc(Cl)cc(Cl)c3)cc2)CC1`, the growth inhibition in experiment [1] was 30%; in experiment [4] it was 96% (active). In addition, the inhibition was 36% in experiment [2] and 9% in experiment [3]. In addition, the result in experiment [5], in experiment [6], in experiment [7] and in experiment [8] was inactive.

Broadly, the inhibition is the change of the read-out against control, counted positive when it falls.
